Results reported in PubChem BioAssay (EPA / NIEHS).
Activity calls are given as the source filed them. The calls were made as follows: active = hit-call score of the fitted dose curve at least 0.9, where 1 is the maximum; inactive = score below 0.9.

The molecules below were run on solute carrier (SLCO1B1), SLCO1B1 (gene 10599) (assay: LTEA_HepaRG_SLCO1B1: Life Technologies and Expression Analysis (LTEA) Assay for solute carrier (SLCO1B1) using HepaRG (AID 2283530)). Details: mRNA level, 48 h; actives raise or lower the signal.
Description: LTEA_HepaRG is a cell based, multiplexed-readout assay that uses HepaRG, a human liver cell line, with measurements taken at 48 hours after chemical dosing on a 96-well plate.LTEA_HepaRG_SLCO1B1 is one of 102 assay component(s) measured in the LTEA HepaRG cell culture assay. It is a marker of NR mediated transport.Data from the assay component LTEA_HepaRG_SLCO1B1 was analyzed into 1 endpoint. This assay endpoint, LTEA_HepaRG_SLCO1B1, was analyzed with bidirectional fitting relative to DMSO as the negative control and baseline of activity. Using a type of inducible reporter, measures of mRNA induction for gain or loss-of-signal activity can be used to understand regulation of transcription factor activity. To generalize the intended target to other relatable targets, this assay endpoint is annotated to the transporter intended target family, where the subfamily is organic anion transporter.
A total of 1060 chemcials from the ToxCast library were tested in eight-point concentration-response experiments. Cell culture and cytotoxicity assays were conducted at Thermo Fisher Scientific's Custom Services facility (Madison, WI). A single lot of human HepaRG cells (Thermo Fisher Scientific, Frederick, MD) was used for the cell culture experiments. 96-well format collagen type I coated plates of human HepaRG cells were prepared using established methods. Briefly, cryopreserved HepaRG cells were thawed, plated at a density of approximately 100,000 cells/well in HepaRG Thaw, Plate, and General Purpose media (HPRG770, Thermo Fisher Scientific), and incubated for 48 hours. 0.5% DMSO was selected as vehicle control to balance the requisite need of DMSO in HepaRG cultures to maintain differentiation (for example, baseline metabolism, proportions of hepatocytes vs. cholangiocytes), while enabling further hepatic receptor pathway activation (for example, PXR and CAR) in response to chemical exposure. 48 hours after plating, the culture medium was replaced with HepaRG Serum-Free Incudtion Media. Cells were exposed to each test chemical in duplicate and maintained in CO2 incubators for another 48 hours. Chemical plates were thawed to room temperature and 200x concentrations of treatment groups were prepared. 8-point conentration-reponse curves were made with the highest exposure at 100 uM, followed by half-log dilutions, all in 0.5% DMSO. Each test plate contained variouse controls, induction positive controls (1mM phenobarbital), cytotoxicity positive controls ([…] aflatoxin B1), vehicle controls (0.5% DMSO), and total lysis controls (0.5% DMSO). Cell morphology images were taken using an Essen IncuCyte FLR automated microscope, with six 96-well plates imaged in about 24 minutes. Images were captured and exported and JPEG files. Spent culture media was transfered to black-well plates for the LDH assay, and remaining media was sorted at -80 C for later use. Cells were treated with RLT buffer and frozen until shipped for gene expression analysis. Total RNA was isolated from the cell suspension in 75 uL of Buffer RLT (Qiagen, Germantown, MD 20874) by Quintiles/Expression Analysis (Durham, NC) using a custom isolation procedure. Total RNA from each plate well was transferred to a preamplification plate. Fluidigm's 96.96 Dynamic ArrayTM (Fluidigm, Amsterdam, the Netherlands) technology was used for gene expression analyses by quantitative reverse transcription polymerase chain reaction (qRT-PCR, performed by Quintiles/Expression Analysis, Durham, NC)89. Standard TaqManTM Assays (Applied Biosystems/ThermoFisher Scientific, Foster City, CA) were used to assess the expression of 93 genes selected based on their selectivity and sensitivity to important hepatic receptors known to be modulated by environmental chemicals; importance in human hepatocyte functionality; and hepatotoxicity. […]

Compound | outcome | AC50
CCCCCCCCCCCCCCC | inactive | –
CCCCC(CC)C(=O)O (stereo not given) | inactive | –
CN(C)CCOC(c1ccccc1)c1ccccc1 | inactive | –
N=C(N)c1ccc(OCCCCCOc2ccc(C(=N)N)cc2)cc1 | – | 3.57 µM (active)
OCC(CO)(CBr)CBr | inactive | –
CCC(C)c1ccccc1O (stereo not given) | inactive | –
CN(Cc1cnc2nc(N)nc(N)c2n1)c1ccc(C(=O)N[C@@H](CCC(=O)O)C(=O)O)cc1 | inactive | –
O=C(c1ccccc1)c1ccccc1 | inactive | –
CS(=O)(=O)c1ccc([C@@H](CC2CCCC2)C(=O)Nc2cnccn2)cc1Cl | – | 84 µM (active)
O=C(CCCN1CCC(O)(c2ccc(Cl)cc2)CC1)c1ccc(F)cc1 | – | 82.6 µM (active)
CCCCC=O | inactive | –
CCCCc1oc2ccccc2c1C(=O)c1cc(I)c(OCCN(CC)CC)c(I)c1 | – | 67.7 µM (active)
O=C1NS(=O)(=O)c2ccccc21 | inactive | –
Cc1[nH]nc2c1N=C(c1ccccc1Cl)c1cc([N+](=O)[O-])ccc1N2 | – | 7.93 µM (active)
CC(=O)Nc1ccc(O)cc1 | inactive | –
